# Experimental data from PubChem BioAssay AID1030 (National Center for Advancing Translational Sciences (NCATS), 2008).
# Out of some 220,000 compounds screened, about 16,000 (7.3%) were called active. About 25% were inconclusive and are not listed. What follows is part of a selection rich in actives, with near analogues and random picks from the rest. Values without a mark were called inactive. The call rests on the fitted dose curve; in most records, active means well fitted inhibition curve with a large enough effect (not every such curve was filed as active); inconclusive means small, poorly fitted or top-dose-only effect, or another doubt; inactive means no such curve, though single readings can be large or run the other way.
# Target: Aldehyde dehydrogenase 1A1 (Homo sapiens) (UniProt P00352)
# Sequence (P00352 whole entry, looked up): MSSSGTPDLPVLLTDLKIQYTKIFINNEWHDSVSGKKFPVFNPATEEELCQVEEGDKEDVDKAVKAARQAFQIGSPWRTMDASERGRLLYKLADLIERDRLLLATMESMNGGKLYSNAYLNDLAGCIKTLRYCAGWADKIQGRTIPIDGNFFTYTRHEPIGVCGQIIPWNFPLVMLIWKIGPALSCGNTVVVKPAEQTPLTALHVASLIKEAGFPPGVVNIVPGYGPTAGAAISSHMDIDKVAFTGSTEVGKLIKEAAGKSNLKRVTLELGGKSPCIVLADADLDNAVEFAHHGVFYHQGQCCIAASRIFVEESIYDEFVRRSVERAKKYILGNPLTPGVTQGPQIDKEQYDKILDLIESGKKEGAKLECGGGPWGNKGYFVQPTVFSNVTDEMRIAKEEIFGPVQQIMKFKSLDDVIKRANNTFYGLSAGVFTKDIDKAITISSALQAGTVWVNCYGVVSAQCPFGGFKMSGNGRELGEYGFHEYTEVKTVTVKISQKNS
# Test: qHTS Assay for Inhibitors of Aldehyde Dehydrogenase 1 (ALDH1A1);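 on activity, negative = inhibition: plate controls were no enzyme wells and a reference inhibitor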
# Settings: Purified ALDH1A1, NADH fluorescence, propionaldehyde substrate; series mostly up to 75.3 µM; activity, negative = inhibition: at the top concentration
# Potency means the concentration at half of the fitted maximal effect.
SMILES,"activity, negative = inhibition [%]",Potency
O=C(NCc1ccco1)c1ccc(NS(=O)(=O)c2cccc([N+](=O)[O-])c2)cc1,6.56,–
CCN(CCCNC(=O)CCn1c(=O)[nH]c2ccsc2c1=O)c1ccccc1,-8.83,–
COc1ccc(-c2c(C)cc3oc(=O)cc(-c4ccccc4)c3c2C)cc1C=O,–,0.126 µM (active)
CC(C)C(=O)Nc1cccc(NC(=O)c2ccc([N+](=O)[O-])cc2Cl)c1,-8.63,–
O=C(CSc1nnc2ccccn12)c1ccccc1,–,10 µM (active)
COc1ccc(OCc2n[nH]c(=S)n2N)cc1,–,4.47 µM (active)
N#CCc1ccc(OC(=O)c2cccnc2)cc1,14,–
CSCCNCc1cn(-c2ccc(F)cc2F)nc1-c1ccccc1C,–,35.5 µM (active)
O=C1CCCC2=C1C(c1cccs1)CC(=O)N2c1ccc(F)cc1 (stereo not drawn),2.98,–
O=C(N/N=C/c1ccccn1)c1ccc(S(=O)(=O)N2CCCCCC2)cc1,-7.41,–
COCCOC(=O)c1sc(=S)n(CCOC)c1N,–,10 µM (active)
O=C(O)C1CCN(C(=O)OCc2ccccc2)CC1,11.2,–
CC(=O)N1CCN(S(=O)(=O)c2cccc(C(=O)NC3CCC(C)CC3)c2)CC1 (stereo not drawn),-8.41,–
C=C(C)CSc1nc(N)c2c3c(sc2n1)CCC3,1.92,–
Cn1nnnc1SCc1cc(=O)[nH]c2ccccc12,-5.31,–
CN(C)c1cc[n+](Cc2ccccc2)cc1,20.6,–
CN(C)c1ccc(-n2cccc2/C=C2/SC(=Nc3ccc(F)cc3)NC2=O)cc1,-0.0028,–
NC(=O)C1CCN(C2OC(=O)c3ccccc32)CC1 (stereo not drawn),-5.84,–
N#Cc1cnn2cc(CCN3CCOCC3)c(-c3ccc(F)cc3)nc12,-12.3,–
Cc1cc(NC(=O)CSc2nc3ccccc3n2CC(C)C)no1,2.17,–
COc1cc(/C=N\Nc2ccc([N+](=O)[O-])cn2)ccc1OCC(=O)O,-9.72,–

SMILES,"activity, negative = inhibition [%]",Potency
C=CCOC(=O)c1ccccc1C(=O)OCC=C,-5.89,–
Cc1ccc(NCc2n[nH]c(=S)n2-c2ccccc2)cc1Cl,-12.3,–
CCC(C)CN1CCC(CO)(Cc2ccccc2Cl)CC1 (stereo not drawn),6.32,–
Cc1cc(=O)[nH]c(N/N=C/c2c(C)nn(-c3ccccc3Cl)c2Cl)n1,–,5.01 µM (active)
COc1ccc(CN(C(=O)c2cccs2)c2nccs2)cc1OC,2.43,–
CCN(CC)CCNC(=O)c1ccc(NS(=O)(=O)c2ccc3c(c2)OCCO3)cc1,1.71,–
CN(C)CCCn1c(SCCN2C(=O)c3ccccc3C2=O)nc2ccccc2c1=O,–,20 µM (active)
CCC1CCCCN1C(=O)CSc1nc(C)cc(C)n1 (stereo not drawn),-4.6,–
COc1ccc(C)cc1NC(=O)Nc1ccccc1SC,-5.22,–
COc1cccc(OCCCN2CCCCCC2)c1,–,14.1 µM (active)
O=C(OCc1ccccc1F)c1ccc2c(c1)OCCO2,-11.3,–
CCCCN(C(=O)/C=C/c1ccco1)c1c(N)n(CC(C)C)c(=O)[nH]c1=O,3.6,–
Cc1ccc(NC(=O)OCCNC(=O)c2ccncc2)cc1,9.81,–
C=CCn1c(-c2ccccc2OCC)n[nH]c1=S,-15,–
Cc1cc(OC(=O)c2ccccc2Cl)ccc1N1C(=O)CCC1=O,-0.192,–
CC(C)(C)c1nc2ccccc2c(=O)n1N1C(=O)c2ccccc2C1=O,-5.76,–
Cc1ccc(N(NC(=O)C(C)(C)O)C(=O)c2ccccc2)cc1C,-4.71,–
Cc1[nH][nH]c(=O)c1C(c1ccc2c(c1)OCO2)c1c(C)[nH][nH]c1=O,-2.58,–
CCOC(=O)CNC(=O)/C(=C\c1ccc(F)cc1)NC(=O)c1ccccc1,16.3,–
CCC(=O)NC(=S)Nc1ccc(NC(=O)c2ccco2)c(Cl)c1,–,3.55 µM (active)
Cc1cc(C(=O)NNC(=O)CCC2CCCCC2)c(C)o1,-3.14,–

SMILES,"activity, negative = inhibition [%]",Potency
Cc1cc(C)n2nc(C(=O)N3CCN(Cc4ccc5c(c4)OCO5)CC3)nc2n1,5.33,–
CC[C@H](C)[C@@H](NC(=O)O[C@@H]1C(=O)c2cc(OC)ccc2O[C@H]1c1cccc(OC)c1)C(=O)OC,0.104,–
CCn1c(COc2ccc(OC)cc2)nnc1SCC(=O)Nc1cc(OC)ccc1OC,-3.3,–
O=S(=O)(NCCSc1ccccn1)c1ccc(Cl)cc1,-15.3,–
CCCOc1ccccc1C1CC(=O)Nc2cc3c(cc21)OCO3 (stereo not drawn),2.64,–
CCOC(=O)c1ccccc1C(=O)N1CCOCCOCCOCC1,9.52,–
CSc1nnc(SCc2nc3sc(C(=O)O)c(C)c3c(=O)[nH]2)s1,–,7.08 µM (active)
Cc1ccc(NC(=S)N(CCN(C)C)Cc2cccs2)cc1C,4.01,–
CCn1c(Cc2cccs2)nnc1SCC(=O)c1ccc(C)cc1,–,22.4 µM (active)
COc1ccc(-c2nc3c(c4c2C[C@H](c2ccccc2)OC4)CN(C(=O)c2cccnc2)CC3)c(C)c1,–,0.355 µM (active)
COc1ccc(C(=O)Nc2ccc(F)cc2F)cc1,1.45,–
CN(C)CCCCCN(C)Cc1cc2ccccc2o1,1.86,–
CCN1CC(CN(C)Cc2nc(-c3ccc(Cl)cc3)no2)CC1=O (stereo not drawn),4.9,–
O=C(NCc1ccco1)C1CCCN(S(=O)(=O)c2ccccc2)C1 (stereo not drawn),-4.25,–
Cc1cccc(NC(=O)c2ccc3nsnc3c2)c1C,-4.39,–
O=c1cc(N2CCCCC2)c(-c2ccccc2)nn1Cc1cccc(F)c1,-6.56,–
Cc1cccc(C(=O)NCC(=O)OCC(=O)N2CC3(C)CC2CC(C)(C)C3)c1 (stereo not drawn),3.13,–
CC(=O)c1c(C)[nH]c(C(=O)OCC(=O)Nc2cc(S(=O)(=O)N3CCCCC3)ccc2C)c1C,5.1,–
O=C(CSc1nnc(-c2ccco2)n1CC1CCCO1)c1ccccc1 (stereo not drawn),–,25.1 µM (active)
O=c1cnnc(Nc2ccccc2)[nH]1,4.48,–
O=[N+]([O-])c1ccccc1NCc1ccc(Cl)cc1,4.53,–
